From PubChem BioAssay (NCI)
This is part of a sample that, as a whole, favours compounds with a hit. Of some 79,000 tested, about 15% had one in any assay. Cut-off read from the data, not from the text of the source: active = growth inhibition above about 70%; inactive = the rest.

Tests used:
[1] = NCI Yeast Anticancer Drug Screen. Data for the rad50 strain (AID 155);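 note: 0% = growth of vehicle-only cultures of the same strain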; details: S. cerevisiae rad50 strain growth inhibition; at 50.0 µM; stronger effect = higher value
Outline: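 Genetically altered yeast (DNA repair pathway); compound treatment; growth inhibition vs vehicle ctrl.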

[2] = NCI Yeast Anticancer Drug Screen. Data for the mec2-1 strain (AID 157); details: S. cerevisiae mec2-1 strain, at 50.0 µM, stronger effect = higher value
Outline: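 Cells of the genetically defined mec2-1 yeast strain are incubated with test compound. Inhibition of growth is calculated against vehicle-treated controls.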

[3] = NCI Yeast Anticancer Drug Screen. Data for the sgs1 mgt1 strain (AID 161);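 note: 0% = growth of cultures given vehicle only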; details: S. cerevisiae sgs1 mgt1 strain, at 50.0 µM, stronger effect = higher value
Outline: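 Test agents were incubated with a DNA-repair-mutant yeast strain. Growth was then read and compared against vehicle-treated controls.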

[4] = NCI Yeast Anticancer Drug Screen. Data for the cln2 rad14 strain (AID 165);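 note: 0% = growth equal to vehicle treated cultures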; details: S. cerevisiae cln2 rad14 strain, at 50.0 µM, stronger effect = higher value
Outline: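 The screen exposed genetically defined yeast (cln2 rad14) to test compounds and scored growth inhibition relative to vehicle-treated controls.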

[5] = NCI Yeast Anticancer Drug Screen. Data for the bub3 strain (AID 167); details: S. cerevisiae bub3 mutant strain, at 50.0 µM, stronger effect = higher value
Outline: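 Yeast carrying a defined mutation is treated with each compound, and growth is compared with that of vehicle-exposed cells to give inhibition.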

[6] = NCI Yeast Anticancer Drug Screen. Data for the mlh1 rad18 strain (AID 175); details: S. cerevisiae mlh1 rad18 strain growth inhibition; at 50.0 µM; stronger effect = higher value
Outline: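 Compound-treated yeast growth, normalised to vehicle controls. Strain bears defined DNA repair mutations.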

Measured: growth inhibition

Clc1ccc(C=Nc2ccccc2)c(Cl)c1
inactive: [1] 23.9% | [2] 10.8% | [3] 20.9% | [4] 11.5% | [5] -2.75% | [6] 26.6%

CC1CCN(C(=O)Nc2ccccc2)CC1
inactive: [1] -7.1% | [2] -17.2% | [3] 4.9% | [4] -51.3% | [5] -6.05% | [6] -10.7%

CC12CCC(C/C1=N\NC(N)=O)C2(C)C (stereo unspecified)
inactive: [1] 4.2% | [2] -16.6% | [3] -18.2% | [4] 2.55% | [5] -19.9% | [6] -1.45%

CCN(CC)Cc1cc(OC(=O)c2cc(OC)c(OC)c(OC)c2)cc(C(=O)OC)c1
inactive: [1] 3.2% | [2] 3.7% | [3] -19.1% | [4] -32% | [5] 8.5% | [6] -10.3%

Cc1ccc(-c2ccc(C)cc2)cc1
inactive: [1] -31.2% | [2] -38% | [3] -22.2% | [4] -11.1% | [5] -36.9% | [6] -11.1%

N#Cc1c(-c2ccccc2)c(C#N)c(=S)n(C2OCC(O)C(O)C2O)c1N (stereo unspecified)
inactive: [1] -23.6% | [2] -2.2% | [3] -10% | [4] -38.5% | [5] 3.05% | [6] -15.1%

CC(=O)OCC1OC(Nc2[nH]c(=O)n(C)c(=O)c2C(=O)CCl)C(OC(C)=O)C(OC(C)=O)C1OC(C)=O (stereo unspecified)
inactive: [1] 5.15% | [2] 18.5% | [3] 2.45% | [4] -2.55% | [5] -3.8% | [6] -4.15%

COC(=O)c1cc(NS(=O)(=O)c2ccc(N)cc2)cc(C(=O)OC)c1
inactive: [1] -12.6% | [2] -24.2% | [3] -7.5% | [4] 4.7% | [5] -14.8% | [6] -24.6%

CC(C)c1ccc(O)c(C(C)(C)C)c1
inactive: [1] -25.5% | [2] -29.8% | [3] -14.3% | [4] -13.9% | [5] -32.5% | [6] -14.6%

O=[N+]([O-])c1ccc(-n2nnc3ccccc32)nc1
inactive: [1] -3.9% | [2] -4.85% | [3] -7.35% | [4] -16.6% | [5] 7.5% | [6] -9.75%

CN(C)CCCN1c2ccccc2Sc2cnccc21
inactive: [1] 7.6% | [2] -8.2% | [3] -0.2% | [4] -0.05% | [5] -1.45% | [6] 15.3%

O=C1c2cccc3cc([N+](=O)[O-])cc(c23)C(=O)N1Cc1ccco1
inactive: [1] 24.6% | [2] 8.85% | [3] 32.2% | [4] 16.8% | [5] 7.65% | [6] 0.95%

O=C(Nc1ccccc1-c1nn(CO)c(=S)n(CO)c1=O)C(F)(F)F
inactive: [1] 40.2% | [2] 23.9% | [3] 43.2% | [4] 12.6% | [5] -22.6% | [6] 20.2%

CC(=O)C1C(=O)C(=O)N(c2ccccc2C)C1=O (stereo unspecified)
inactive: [1] -25.6% | [2] -20.6% | [3] -13.8% | [4] 9.45% | [5] -24.9% | [6] -25.4%

CCOC(=O)NCC(Cl)(Cl)Cl
inactive: [1] -4.6% | [2] 0.25% | [3] -11.1% | [4] -51.4% | [5] 6.6% | [6] -6.7%

O=Cc1ccc(O)cn1
inactive: [1] -0.65% | [2] 6.25% | [3] -4.4% | [4] -11.9% | [5] 1.75% | [6] -0.75%

COc1cc2c(cc1OC)C[N+]1(C)CCc3cc(OC)c(OC)cc3C1C2 (stereo unspecified)
inactive: [1] -16% | [2] -30.9% | [3] -9.9% | [4] 9.1% | [5] -8% | [6] -5.55%

CCN(CC)CC(c1ccccc1)C(C)(O)c1ccccc1 (stereo unspecified)
inactive: [1] -2% | [2] -10.1% | [3] -8% | [4] 10.9% | [5] 27.4% | [6] -22.4%

CCc1cc(CN2CCN(CCO)CC2)c(O)c(CN2CCN(CCO)CC2)c1
inactive: [1] 1.5% | [2] 6% | [3] -13.2% | [4] 3% | [5] -0.9% | [6] 9.35%

CC1(c2cccc[n+]2Cc2ccccc2S(=O)(=O)[O-])OCCO1
inactive: [1] 5.5% | [2] -3.6% | [3] -8.95% | [4] 0.3% | [5] -3.95% | [6] -21.6%

CCN(CC)C1CCC(C2c3cc4c(cc3OC(N3CCOCC3)C2C)OCO4)CC1 (stereo unspecified)
inactive: [1] -11.1% | [2] -18.4% | [3] -22.8% | [4] -63% | [5] 7.95% | [6] -22.4%

COC(=O)/C=C/c1cc(OC)c2c(c1)C(C(=O)OC)C(c1ccc(O)c(OC)c1)O2 (stereo unspecified)
inactive: [1] -2.75% | [2] 7.6% | [3] -38.4% | [4] -17.6% | [5] -23.8% | [6] -8.95%

Cc1nc2cccc([N+](=O)[O-])c2n1CCCN(C)C
inactive: [1] 1.7% | [2] 6.5% | [3] 11.9% | [4] -8.9% | [5] 18.3% | [6] 10.1%

NC(=O)c1c[nH]c(=O)cc1O
inactive: [1] -5.35% | [2] -13.6% | [3] 50.2% | [4] 18.8% | [5] 7.3% | [6] 0%

CC1CN(CNC(=O)NCN2CC(C)OC(C)C2)CC(C)O1 (stereo unspecified)
inactive: [1] 15.7% | [2] -3.7% | [3] 24.8% | [4] 11.9% | [5] 0.95% | [6] -0.8%

CN(C)CC1CCC/C(=C\c2ccc(N(C)C)cc2)C1=O (stereo unspecified)
inactive: [1] -18.6% | [2] -44.9% | [3] -9.85% | [4] 12.2% | [5] 6.2% | [6] -34.3%

CCOC(=O)C1CNCCC1=O (stereo unspecified)
inactive: [1] -5.25% | [2] -20.9% | [3] -4.15% | [4] -1.4% | [5] -11.2% | [6] -8.95%

OC(C1CCCCCCCCCC1)C(O)C1CCCCCCCCCC1 (stereo unspecified)
inactive: [1] -35.5% | [2] -38.6% | [3] 2.8% | [4] 15.3% | [5] -38% | [6] -8.85%

Cc1ccc2c(=O)[nH]cnc2c1
inactive: [1] -10.4% | [2] -23.2% | [3] 4.45% | [4] -7.6% | [5] 2% | [6] -2.15%

CC(=O)OCC1OC2OC(C)(C)OC2C2OC(C)(C)OC12 (stereo unspecified)
inactive: [1] -13.5% | [2] 5.35% | [3] 19.2% | [4] -4.65% | [5] -7.65% | [6] -12.8%

CCCN=C(C(C)=O)N(C)C
inactive: [1] -1.7% | [2] 1.3% | [3] -14.9% | [4] 6.55% | [5] 24.2% | [6] 2.85%

COc1ccc(C(=O)Oc2ccccc2C)cc1
inactive: [1] 5.9% | [2] -26.4% | [3] -6.1% | [4] -11% | [5] -6.8% | [6] -1.95%

C/C(=N\O)c1sc(-n2nc(-c3ccccc3)cc2-c2ccccc2)nc1C
inactive: [1] 13.7% | [2] 4.2% | [3] 37.6% | [4] 25.4% | [5] 30.6% | [6] 19.3%

N=C1N=Nc2nc(C(C(=O)c3ccc(O)cc3O)c3nc4n(c3O)C(=N)N=N4)c(O)n21 (stereo unspecified)
inactive: [1] 2.35% | [2] -4.3% | [3] 7.15% | [4] -24% | [5] -15.3% | [6] -2.4%

CCCCOC(=O)NC(=O)c1cc2cc(Br)cc(Br)c2oc1=O
inactive: [1] -2% | [2] 25.8% | [3] 0.3% | [4] -7.05% | [5] -1.2% | [6] -17.2%

O=C(O)c1ccccc1C(=O)c1ccccn1
inactive: [1] -4% | [2] -31.8% | [3] -5.9% | [4] 10.6% | [5] -17.2% | [6] -15.2%

COC1=C(OC)C(=O)c2cc(SC)c(=O)c(SC)cc2C1=O
inactive: [1] -54.8% | [2] -29.2% | [3] -40.5% | [4] -22.1% | [5] -54.6% | [6] -60.2%

OCC(O)C(OC1OC(CO)C(O)C(O)C1O)C(O)c1cnn(-c2ccccc2)n1 (stereo unspecified)
inactive: [1] -0.05% | [2] 8.6% | [3] -24.3% | [4] -14.7% | [5] -1.5% | [6] 15.2%

O=C(O)[Si](c1ccccc1)(c1ccccc1)c1ccccc1
inactive: [1] 43.7% | [2] 25.9% | [3] 39.6% | [4] 4.8% | [5] 20.1% | [6] 48.1%

CN(C)CCC1(C2=CCCC2)CC/C(=C\c2ccc3c(c2)OCO3)C1=O (stereo unspecified)
inactive: [1] 4.85% | [2] -13.7% | [3] -22.2% | [4] 16.4% | [5] -2.55% | [6] 17.5%

CCCC(=O)NC(Nc1cc(C)ccn1)(C(=O)OCC)C(F)(F)F (stereo unspecified)
inactive: [1] -4.85% | [2] 8.5% | [3] 9.1% | [4] 7.4% | [5] 15.8% | [6] -31.9%
